For 7 molecules, AC50 and outcome results are on record in PubChem BioAssay (EPA / NIEHS).

Each structure is given as a SMILES string. “And” between values parts separate entries of the source, which are not always exact repeats. Equal entries are not always repeated. A structure can be active in one record and inactive in another. The source made the active and inactive calls. The calls were made as follows: active = hit-call score of the fitted dose curve at least 0.9, where 1 is the maximum; inactive = score below 0.9.

Read-out in assay [1]: Monocyte Chemoattractant Protein-1 (MCP1), CCL2 (gene 6347)
The assay can be described thus: BSK_LPS_MCP1: BioMAP Diversity Plus: LPS Assay for Monocyte Chemoattractant Protein-1 (MCP1) Biomarker Activity (AID 2283081).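 As to AC50: secreted MCP-1 protein quantified by ELISA in culture supernatant.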 The following applies: primary human HUVEC with PBMC; actives raise or lower the signal. The essentials:
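Secreted MCP-1 read by ELISA at 24 h post-dosing in an LPS-activated co-culture of endothelial cells with peripheral blood mononuclear cells. Fits run in both directions, DMSO as baseline; parallel SRB staining tracks overt cytotoxicity.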

Assay [2] is described as follows: BSK_LPS_PGE2: BioMAP Diversity Plus: LPS Assay for Prostaglandin E2 (PGE2) Biomarker Activity (AID 2283082).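 As to AC50: secreted prostaglandin E2 measured by ELISA in LPS-stimulated co-culture.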 The following applies: primary human HUVEC with PBMC; actives raise or lower the signal. The method, boiled down:
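HUVEC plus PBMC co-culture stimulated with LPS; secreted PGE2 quantified by ELISA 24 h after chemical dosing. Activity fitted bidirectionally against DMSO as negative control and baseline; parallel SRB total-protein staining served as cytotoxicity check.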

Read-out in assay [3]: Macrophage colony-stimulating factor (MCSF), CSF1 (gene 1435)
The assay can be described thus: BSK_LPS_MCSF: BioMAP Diversity Plus: LPS Assay for Macrophage colony-stimulating factor (MCSF) Biomarker Activity (AID 2283083). As to conditions: primary human HUVEC with PBMC; actives raise or lower the signal. The method, boiled down: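 Bidirectional fitting against DMSO was applied to M-CSF levels read by ELISA at 24 h post-dose. The system pairs human umbilical vein endothelium with peripheral blood mononuclear cells; parallel SRB staining tracked cytotoxicity.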

Read-out in assay [4]: Tissue Factor, F3 (gene 2152)
The assay can be described thus: BSK_LPS_TissueFactor: BioMAP Diversity Plus: LPS Assay for Tissue Factor Biomarker Activity (AID 2283084). The following applies: primary human HUVEC with PBMC; actives raise or lower the signal. The essentials:
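Compound was added to an endothelial cell/PBMC co-culture, and after 24 h tissue factor (CD142) was read by ELISA. Gain or loss of signal was fitted against a DMSO baseline, and parallel SRB staining (560 nm) tracked overt cytotoxicity.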

Read-out in assay [5]: Tumor necrosis factor (Homo sapiens) (UniProt P01375)
Description: BSK_LPS_TNFa: BioMAP Diversity Plus: LPS Assay for Tumour Necrosis Factor alpha (TNFa) Biomarker Activity (AID 2283085). As to conditions: primary human HUVEC with PBMC; actives raise or lower the signal. The method, boiled down:
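Human umbilical vein endothelial cells co-cultured with PBMC were exposed to test chemical and TNFa measured by ELISA 24 h after dosing. Bidirectional curve fitting was done relative to DMSO as negative control and baseline.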

Read-out in assay [6]: Vascular cell adhesion molecule 1 (VCAM1), VCAM1 (gene 7412)
The assay can be described thus: BSK_LPS_VCAM1: BioMAP Diversity Plus: LPS Assay for Vascular cell adhesion molecule 1 (VCAM1) Biomarker Activity (AID 2283086). As to conditions: primary human HUVEC with PBMC; actives raise or lower the signal. The essentials: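 Human umbilical vein endothelial cells co-cultured with peripheral blood mononuclear cells under LPS stimulation were exposed to test chemical for 24 h. VCAM-1 levels were then measured by ELISA, with bidirectional curve fitting relative to DMSO as negative control and baseline.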

Read-out in a further assay: CD38, CD38 (gene 952)
The assay can be described thus: BSK_SAg_CD38: BioMAP Diversity Plus: SAg Assay for CD38 Biomarker Activity (AID 2283087). The following applies: primary human HUVEC with PBMC; actives raise or lower the signal. The essentials: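 Fluorescence ELISA of cell-surface CD38 served as the read-out, with either increase or decrease fitted against DMSO controls. Cells were a human umbilical vein endothelium plus PBMC co-culture under SEB/TSST-1 stimulation, measured 24 h after dosing.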

Read-out in a further assay: CD40, CD40 (gene 958)
The assay can be described thus: BSK_SAg_CD40: BioMAP Diversity Plus: SAg Assay for CD40 Biomarker Activity (AID 2283088). The following applies: primary human HUVEC with PBMC; actives raise or lower the signal. The method, boiled down:
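CD40 is measured by fluorescence ELISA in an endothelial/PBMC primary human co-culture at 24 h post-dose. Fitting is bidirectional, DMSO baseline. Parallel SRB staining (560 nm) flags cytotoxicity.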

Read-out in a further assay: CD69, CD69 (gene 969)
The assay can be described thus: BSK_SAg_CD69: BioMAP Diversity Plus: SAg Assay for CD69 Biomarker Activity (AID 2283089).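 As to AC50: cell surface CD69 protein quantified by ELISA with fluorescence detection.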 The following applies: primary human HUVEC with PBMC; actives raise or lower the signal. The method, boiled down: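 Primary human vascular co-culture (umbilical vein endothelium with peripheral blood mononuclear cells) exposed to test chemical for 24 h. CD69 levels quantified by fluorescence ELISA; DMSO served as negative control for bidirectional fitting.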

Read-out in assay [7]: Monocyte Chemoattractant Protein-1 (MCP1), CCL2 (gene 6347)
The assay can be described thus: BSK_SAg_MCP1: BioMAP Diversity Plus: SAg Assay for Monocyte Chemoattractant Protein-1 (MCP1) Biomarker Activity (AID 2283090). As to conditions: primary human HUVEC with PBMC; actives raise or lower the signal. The essentials:
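MCP-1 levels in the endothelial–PBMC SAg co-culture were quantified by ELISA at 24 h post-dosing; both increases and decreases versus DMSO scored. Cytotoxicity monitored by SRB total protein in parallel cultures.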

Read-out in assay [8]: E-selectin (Homo sapiens) (UniProt P16581)
The assay can be described thus: BSK_SAg_Eselectin: BioMAP Diversity Plus: SAg Assay for Eselectin Biomarker Activity (AID 2283091). As to conditions: primary human HUVEC with PBMC; actives raise or lower the signal. The method, boiled down:
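Cell-surface E-selectin is read by ELISA at 24 h in the SAg co-culture of HUVEC and PBMC. Curves are fitted in both directions relative to DMSO. Parallel SRB total-protein staining tracks overt toxicity.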

Read-out in assay [9]: Monokine induced gamma interferon (MIG), CXCL9 (gene 4283)
Description: BSK_SAg_MIG: BioMAP Diversity Plus: SAg Assay for Monokine induced gamma interferon (MIG) Biomarker Activity (AID 2283092). The following applies: primary human HUVEC with PBMC; actives raise or lower the signal. The method, boiled down:
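Endothelial cells and PBMC were co-cultured, exposed to test chemicals, and sampled 24 h later. MIG was measured by ELISA, and responses were fitted in both directions relative to DMSO.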

Assay [10] can be described thus: BSK_SAg_PBMCCytotoxicity: PBMC Cytotoxicity Assessment in the BioMAP Diversity Plus: SAg Assay (AID 2283093).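 Also: PBMC viability measured as Alamar Blue reduction fluorescence at 546/580 nm; fitted both ways against DMSO so a hit may be loss or gain of signal.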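 As to AC50: PBMC superantigen activated with SEB plus TSST-1 one hour after compound addition.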 As to conditions: primary human HUVEC with PBMC. The essentials:
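Compound added to 75,000 PBMC/well for 1 h; SEB and TSST-1 then added at 20 ng/mL final each; 90 h incubation; Alamar Blue 6 h; read 546/580 nm ex/em. Activity fitted bidirectionally relative to DMSO baseline.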

Read-out in assay [11]: Interleukin-8 (IL8), CXCL8 (gene 3576)
Description: BSK_SAg_IL8: BioMAP Diversity Plus: SAg Assay for Interleukin-8 (IL8) Biomarker Activity (AID 2283094). The following applies: primary human HUVEC with PBMC; actives raise or lower the signal. The method, boiled down:
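Human umbilical vein endothelial cells co-cultured with peripheral blood mononuclear cells; IL-8 measured by ELISA 24 h after chemical dosing. Bidirectional concentration-response fitting used DMSO as negative control and activity baseline.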

Assay [12] is described as follows: BSK_SAg_Proliferation: Cell Proliferation Assessment in the BioMAP Diversity Plus: SAg Assay (AID 2283095).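 Also: relative cell number as total protein by SRB absorbance in sub-confluent culture.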 The following applies: primary human HUVEC with PBMC. The method, boiled down:
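Human umbilical vein endothelial cells co-cultured with peripheral blood mononuclear cells; total protein measured by sulforhodamine B staining (0.1% SRB after 10% TCA fixation), absorbance at 560 nm, at 96 h. Bidirectional fit against DMSO baseline.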

Assay [13] can be described thus: BSK_SAg_SRB: Viability Assessment in the BioMAP Diversity Plus: SAg Assay (AID 2283096).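 Also: cells read one day after compound addition; hits may be either gain or loss of signal compared with DMSO.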 The following applies: primary human HUVEC with PBMC. The essentials: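 Total protein by sulforhodamine B staining, 24 h after dosing, in HUVEC–PBMC co-culture; DMSO-referenced bidirectional fitting.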

Tumor necrosis factor (Homo sapiens), sequence (P01375 whole entry, looked up): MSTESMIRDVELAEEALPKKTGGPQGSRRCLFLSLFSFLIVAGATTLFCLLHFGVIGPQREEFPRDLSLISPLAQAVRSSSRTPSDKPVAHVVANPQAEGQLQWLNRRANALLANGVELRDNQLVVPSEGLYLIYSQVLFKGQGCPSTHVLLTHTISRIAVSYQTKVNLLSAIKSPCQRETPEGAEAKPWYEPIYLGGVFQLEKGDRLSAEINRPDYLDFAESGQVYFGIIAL
E-selectin (Homo sapiens), sequence (P16581 whole entry, looked up): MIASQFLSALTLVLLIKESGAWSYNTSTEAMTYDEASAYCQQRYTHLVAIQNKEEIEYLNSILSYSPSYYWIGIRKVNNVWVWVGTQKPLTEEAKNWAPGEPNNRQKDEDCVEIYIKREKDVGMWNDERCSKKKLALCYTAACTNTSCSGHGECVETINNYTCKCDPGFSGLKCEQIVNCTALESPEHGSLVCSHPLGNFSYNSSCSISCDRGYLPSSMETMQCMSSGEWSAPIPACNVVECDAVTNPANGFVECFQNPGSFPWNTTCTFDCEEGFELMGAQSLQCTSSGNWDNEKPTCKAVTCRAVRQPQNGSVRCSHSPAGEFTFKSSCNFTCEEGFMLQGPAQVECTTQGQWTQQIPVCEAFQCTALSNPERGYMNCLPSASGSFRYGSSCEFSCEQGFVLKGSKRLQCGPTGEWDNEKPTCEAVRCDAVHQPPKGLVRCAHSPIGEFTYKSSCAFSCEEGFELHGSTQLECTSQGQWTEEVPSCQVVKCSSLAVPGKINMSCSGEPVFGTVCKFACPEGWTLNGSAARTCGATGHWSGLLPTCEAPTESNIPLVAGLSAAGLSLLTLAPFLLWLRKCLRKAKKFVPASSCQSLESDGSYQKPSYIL

Regarding `CC1CCC(C(C)CS)CC1S` (centres undefined), the AC50 (as a rule, the concentration at which the activity in the assay is half-maximal) in [1] was 33.5 µM (active); in assay [3], 36.4 µM (active); in assay [4], 30.9 µM (active); in assay [6], 34.8 µM (active); in the assay with CD38, CD38 (gene 952), 32.8 µM (active); with CD40, CD40 (gene 958), 31.6 µM (active). Moreover, the half-maximal activity concentration (AC50) is 30.8 µM (active) in the assay with CD69, CD69 (gene 969); 32.6 µM (active) in assay [7]; 30.8 µM (active) in assay [8]; 34.6 µM (active) in [9]; 20 µM (active) in assay [11]; 30.7 µM (active) in [13]. The outcome in assay [2], in assay [5], in assay [10] and in assay [12] was inactive.
For `Cc1ccc(Nc2ccc(O)c3c2C(=O)c2ccccc2C3=O)cc1`, the outcome in assay [1] was “inactive”; in [3], “inactive”; in assay [4], “inactive”; in [6], “inactive”; in the assay with CD38, CD38 (gene 952), “inactive”; in the assay with CD40, CD40 (gene 958), “inactive”. Also, the outcome was “inactive” in the assay with CD69, CD69 (gene 969); “inactive” in assay [7]; “inactive” in assay [8]; “inactive” in assay [9]; “inactive” in [10]; “inactive” in assay [11]. Besides, the outcome in assay [13] was inactive. For the same molecule, the concentration at half-maximal activity (AC50) in assay [2] is 1.06 µM (active); in [5], 435 nM (active).
`C=CCOC(=O)CCC1CCCCC1`: the outcome in assay [1], in assay [2], in assay [3], in assay [4], in assay [5] and in [6] was inactive. Also, the outcome in the assay with CD38, CD38 (gene 952) is “inactive”; with CD40, CD40 (gene 958) it was “inactive”; in the assay with CD69, CD69 (gene 969) it was “inactive”; in [7], “inactive”; in assay [8], “inactive”; in [9] it was “inactive”. Moreover, the result in assay [10], in assay [11] and in [13] was inactive. For the same molecule, the concentration at half-maximal activity (AC50) in assay [4] is 1.01 µM (active).
As to `CCCCC/C=C/C=C/C=O`, the AC50 is 33.5 µM (active) in assay [1]; 25.3 µM (active) in [2]; 33.2 µM (active) in assay [3]; 31.9 µM (active) in assay [4]; 30800 nM (active) in assay [5]; 30 µM (active) in assay [6]. In addition, the AC50 with CD38, CD38 (gene 952) is 31.7 µM (active); with CD40, CD40 (gene 958), 20 µM (active); with CD69, CD69 (gene 969) it was 30 µM (active); in assay [7], 31.2 µM (active); in assay [8], 28.3 µM (active); in [9], 35.6 µM (active). The AC50 is 20 µM (active) in [10], 20 µM (active) in assay [11], 14.2 µM (active) in assay [12] and 31.5 µM (active) in assay [13].
Regarding `CN(CCOc1ccc(CC2SC(=O)NC2=O)cc1)c1ccccn1` (centres undefined), the outcome in [1], in assay [3], in assay [5], in assay [6], in [9] and in assay [10] was inactive. In [13], the result was inactive. In addition, the AC50 in assay [2] was 0.121 µM (active); in assay [4] it was 24.9 µM (active); with CD38, CD38 (gene 952), 20 µM (active); in the assay with CD40, CD40 (gene 958), 20 µM (active); with CD69, CD69 (gene 969), 20 µM (active); in [7], 20 µM (active). Moreover, the AC50 in assay [8] and in assay [11] was 20 µM (active) each time.
As for `C[C@H]1C[C@@H]2[C@H]([C@@H](O)C[C@@]3(C)[C@H]2CC[C@]3(O)C(=O)CO)[C@@]2(C)C=CC(=O)C=C12`, the outcome in assay [1] is “inactive”; in [2] it was “inactive”; in assay [3], “inactive”; in assay [4] it was “inactive”; in assay [6] it was “inactive”; with CD38, CD38 (gene 952), “inactive”. The outcome with CD40, CD40 (gene 958) was “inactive”; with CD69, CD69 (gene 969) it was “inactive”; in assay [7], “inactive”; in assay [9] it was “inactive”; in assay [10], “inactive”; in [13], “inactive”. For the same molecule, the half-maximal activity concentration (AC50) in assay [4] was 6.44 µM (active); in assay [5] it was 4.93 µM (active) and 3.97 µM (active); in [8], 3.1 µM (active) and 1.1 µM (active); in assay [11], 4.3 µM (active) and 1.37 µM (active).
As for `COC(=O)c1ccc(C)cc1`, the result in assay [1], in assay [2], in assay [3], in [4], in [5] and in assay [6] was inactive. Besides, the outcome in the assay with CD38, CD38 (gene 952) is “inactive”; in the assay with CD40, CD40 (gene 958), “inactive”; with CD69, CD69 (gene 969), “inactive”; in [7], “inactive”; in [8], “inactive”; in assay [9], “inactive”. Besides, the result in assay [10], in assay [11] and in assay [13] was inactive.
